From PubChem BioAssay AID1768 (National Center for Advancing Translational Sciences (NCATS), 2009) come the findings set out here.

Each structure is given as a SMILES string. Among all 270,000 compounds or so, about 620 (0.23%) were called active. Roughly 12% stayed inconclusive and do not appear here. Shown is part of a subset that was picked to be rich in actives. Unmarked numbers belong to inactive results. The call rests on the fitted dose curve; in most records, active means well fitted inhibition curve with a large enough effect in the polarisation, with a control signal flat (not every such curve was filed as active); inconclusive means small, poorly fitted or top-dose-only effect, or effect the other way, or a change in a side signal; inactive means no such curve, though single readings can be large or run the other way; the % refers to the polarisation.
Potency means the concentration at half of the fitted maximal effect.

Sequence of Menin (Homo sapiens) (O00255 whole entry, looked up, the tested form may be a part): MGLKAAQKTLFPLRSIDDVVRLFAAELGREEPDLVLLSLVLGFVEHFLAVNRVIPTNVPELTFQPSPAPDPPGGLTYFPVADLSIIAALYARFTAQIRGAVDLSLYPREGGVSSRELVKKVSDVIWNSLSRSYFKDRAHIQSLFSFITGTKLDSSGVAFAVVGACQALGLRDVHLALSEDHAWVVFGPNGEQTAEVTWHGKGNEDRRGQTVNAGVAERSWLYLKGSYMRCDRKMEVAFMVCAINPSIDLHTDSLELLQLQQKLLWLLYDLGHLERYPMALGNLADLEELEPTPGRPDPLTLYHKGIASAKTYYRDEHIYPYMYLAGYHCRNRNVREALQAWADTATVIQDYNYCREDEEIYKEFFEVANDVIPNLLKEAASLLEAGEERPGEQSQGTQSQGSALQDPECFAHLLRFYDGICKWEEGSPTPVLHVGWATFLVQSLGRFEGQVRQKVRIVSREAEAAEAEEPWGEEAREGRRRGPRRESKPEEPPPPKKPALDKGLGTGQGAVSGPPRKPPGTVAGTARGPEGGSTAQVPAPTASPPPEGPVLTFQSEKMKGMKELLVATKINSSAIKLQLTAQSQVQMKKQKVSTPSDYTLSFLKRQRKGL

The assay addresses Menin (Homo sapiens) (UniProt O00255). Description: qHTS Assay for Inhibitors Targeting the Menin-MLL Interaction in MLL Related Leukemias: Competition With Texas Red Labeled MLL-derived Mutant Peptide. On FP activity change, negative = inhibition: % of control where 0% means no effect. As to conditions: fluorescence polarization; series mostly up to 61.6 µM; FP activity change, negative = inhibition: at the top concentration. From the text: qHTS Assay for Inhibitors Targeting the Menin-MLL Interaction in MLL Related Leukemias NIH Chemical Genomics Center [NCGC] NIH Molecular Libraries Probe Centers Network [MLPCN] MLPCN Grant: MH084875-01A1 Assay Submitter (PI): Jolanta Grembecka, Tomasz Cierpicki, University of Virginia Translocations of the MLL (Mixed Lineage Leukemia) gene are frequently found in human leukemias affecting both children and adults. Fusion of MLL to one of more than 60 genes results in generation of oncogenic proteins upregulating Hox genes, which are vital to blood cell development. Patients harboring fusion of the MLL gene suffer from aggressive leukemias and respond poorly to available therapies. All of the oncogenic fusion proteins have a preserved N-terminal fragment of MLL that has been identified to interact with menin. It has been recently discovered that association with menin is critical to the leukemogenic activity of the MLL fusion oncoproteins. Selective targeting of the menin-MLL interaction could provide an attractive therapeutic approach to develop novel drugs for MLL-related leukemias. Small molecules blocking the menin-MLL interaction should reverse the oncogenic potential of MLL fusion proteins. We have developed and optimized a fluorescence polarization-based assay for the identification of Menin-MLL inhibitors. The assay was run employing two different MLL-derived peptides. The present assay uses a 12 amino acid peptide labeled with fluorescein at its N-terminus. This peptide consists of the menin high affinity binding motif from MLL and is potently bound by menin. Another peptide with a mutated sequence, labeled with Texas Red, was used in parallel as a less stringent screen for inhibitors.
The Menin protein, the MLL-wild type (w.t.) derived peptide (N-terminal 12 amino acids), the MLL-derived peptide labeled with Texas Red and the MLL-w.t. peptide labeled with Fluorescein were kindly supplied by laboratory of Dr. Jolanta Grembecka, University of Virginia. All protein and peptide solutions were stored in single use aliquots at -80C. The Eu3+ Cyrptate-conjugated mouse monoclonal antibody anti-6 Histidine (Eu3+-AB) and the Streptavidin-XL665 conjugate (XL665) were purchased from Cisbio International (Bedford, MA). All antibody and XL665 conjugate solution stocks were stored in single use aliquots at -20C. The Buffer components for all assays were purchased from Sigma-Aldrich (St. Louis, MO) and Invitrogen (Carlsbad, CA). FP Assay Reagents: 1. FP reaction buffer: 50 mM Tris-HCl pH 7.5, 50 mM NaCl, 1mM DTT. Before use, 0.05% BSA is added. 2. Menin protein, MLL-w.t. labeled with fluorescein, MLL-mutant peptide labeled with texas red. Stored in singe use aliquots at -80C. 3. MLL-w.t. unlabeled peptide as positive control: 10 uM final in FP buffer. FP Assay Procedure: 1. Prepare Menin at 200 nM, MLL-w.t.-fluorescein at 25 nM, and MLL-mutant-texas red at 50 nM mixture in FP buffer. 2. Prepare Menin at 200 nM, MLL-w.t.-fluorescein at 25 nM, MLL-mutant-texas red at 50 nM, and 10 uM MLL-w.t. unlabeled mixture in FP buffer. 3. Prepare MLL-w.t.-fluorescein at 25 nM and MLL-mutant-texas red at 50 nM mixture in FP buffer. 3. Dispense 4 ul per well of reagent in step 1 in columns 2, 4 - 48 in a black 1536 well plate, dispense 4 ul per well of reagents from steps 2 and 3 in columns 1 and 3 respectively. Incubate plate at ambient for 15 minutes. 4. Transfer 23 nl per well of compound to plate and incubate at ambient for 1 hr. 5. Read fluorescence polarization for each label using the PerkinElmer Envision. Envision protocol for fluorescein: FITC FP Dual Enh Mirror, Excitation filter 480, Emission filter (1) P-pol 535, Emission filter (2) S-pol 535 Envision protocol for texas red: FP Dual Enh Mirror, Excitation filter 555, Emission filter (1) P-pol 632, Emission filter (2) S-pol 632
In the case of `CC[N+](C)(CC)CCC[n+]1c(-c2ccccc2)c2cc(N)ccc2c2ccc(N)cc21`, the Potency is 12.6 µM (active).

In the case of `O=C1CCc2cccc3c2N1CC3`, the “FP activity change, negative = inhibition” value is -0.283%.

Consider `N#Cc1cc(Br)c(O)c(Br)c1`, for which the “FP activity change, negative = inhibition” value is 1.24%.

In the case of `CO[C@H]1[C@@H](O)[C@@H](C)O[C@H](O[C@H]2[C@H](Oc3cccc4c(O)c5c(=O)oc6ccc(C)c7c(=O)oc(c34)c5c67)O[C@H](C)[C@H](O)[C@@H]2O)[C@@H]1O`, the “FP activity change, negative = inhibition” value was 4.44%.

Take `C[C@]12O[C@H](C[C@@]1(O)C(=O)O)n1c3ccccc3c3c4c(c5c6ccccc6n2c5c31)CNC4=O`: the “FP activity change, negative = inhibition” value is -12.3%.

`CC(=O)[O][Sn]([c]1ccccc1)([c]1ccccc1)[c]1ccccc1`: the “FP activity change, negative = inhibition” value is -8.83%.

As to `C[C@@H]1C[C@H]2CC[C@H](O2)[C@H](C)C(=O)O[C@@H](C)C[C@@H]2CC[C@@H](O2)[C@@H](C)C(=O)O[C@H](C)C[C@H]2CC[C@H](O2)[C@H](C)C(=O)O[C@@H](C)C[C@@H]2CC[C@@H](O2)[C@@H](C)C(=O)O1`, the “FP activity change, negative = inhibition” value is -23.7%.

For `COC([CH2][Hg])CNC(=O)c1ccccc1OCC(=O)O` (stereo not given), the “FP activity change, negative = inhibition” value was -5.59%.

For `CC[C@H]1CN2CCc3cc(OC)c(OC)cc3[C@@H]2C[C@@H]1C[C@H]1NCCc2cc(OC)c(OC)cc21`, the Potency is 22.4 µM (active).

Consider `CCN(CC)c1nc(C)cc(OP(=S)(OC)OC)n1`, for which the “FP activity change, negative = inhibition” value was -16.6%.
